D1 agonist = Allosteric Agonists of the Human D1 Dopamine Receptor: qHTS; 360,000 tested, 1% active; AID 504660, 2011; activation, % at 2 µM; HEK293 T-REx D1 cells, calcium flux, agonist mode; in the data active = activation above about 30%; also: 0% is about no effect
Target sequence (P21728 whole entry, looked up): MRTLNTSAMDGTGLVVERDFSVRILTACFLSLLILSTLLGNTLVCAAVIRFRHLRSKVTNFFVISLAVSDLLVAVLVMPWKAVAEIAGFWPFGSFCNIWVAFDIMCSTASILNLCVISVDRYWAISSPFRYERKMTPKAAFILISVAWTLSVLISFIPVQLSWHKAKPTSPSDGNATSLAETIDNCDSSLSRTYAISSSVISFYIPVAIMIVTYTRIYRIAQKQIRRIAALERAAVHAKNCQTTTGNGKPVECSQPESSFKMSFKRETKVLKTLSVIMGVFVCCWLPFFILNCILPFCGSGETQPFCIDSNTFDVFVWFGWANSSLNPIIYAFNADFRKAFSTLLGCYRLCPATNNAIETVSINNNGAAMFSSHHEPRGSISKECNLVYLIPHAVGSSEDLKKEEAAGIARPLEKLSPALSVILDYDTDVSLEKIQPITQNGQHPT
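Inducible HEK293 T-REx D1 cells, force-coupled to calcium signalling, were plated at 4000 cells/well with tetracycline and held overnight at 30 C. After no-wash calcium dye loading, compound-evoked calcium rise over 180 s flagged agonists.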
DRD3 antagonist = qHTS of D3 Dopamine Receptor Antagonist: qHTS | D(3) dopamine receptor (Homo sapiens), P35462 | D3R cells, DiscoveRx beta-arrestin luminescence, antagonist mode; active compounds read low | max response, negative = inhibition, % | 360,000 tested, 2.5% active; in the data active = max response below about -50%; also: % is scaled to controls: 0 for no effect and ±100 for the full control effect
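Cells expressing the human receptor were seeded at 1500 cells/well, incubated overnight at 37 degrees C in 5% CO2, then exposed to library compounds with dopamine controls for 90 minutes at 37 degrees C before luminescent detection.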
D1 antag = Antagonist of Human D 1 Dopamine Receptor: qHTS; HEK293 TREx D1 cells, calcium flux, dopamine EC80; active compounds read low; activity change, negative = inhibition, % at 10 µM; 360,000 tested, 3.2% active; AID 504652, 2011; in the data active = activity change below about -30%; also: % is scaled to controls: 0 for no effect and ±100 for the full control effect
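Antagonism measured as reduced calcium response to an EC80 dopamine addition following 180 s compound pre-read; cells were inducible HEK293 Trex D1 plated overnight at 30 C, read kinetically at 1 cycle/sec.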
DRD3 agonist = qHTS of D3 Dopamine Receptor Agonist: qHTS. 410,000 tested, 0.58% active. AID 652048, 2013. D(3) dopamine receptor (Homo sapiens), P35462. max activation, %. D3R DiscoveRx beta-arrestin cells, luminescence, 90 min; in the data active = max activation above about 30%; also: 0% is about no effect
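Cells at 1500/well, incubated overnight, then treated with pinned compounds (dopamine as control) for 90 min at 37 degrees C. DiscoveRx reagent added for 30 - 60 minutes at room temperature; luminescence read.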
D1 potentiator = Potentiators of Human D1 Dopamine Receptor: qHTS. D(1A) dopamine receptor (Homo sapiens), P21728. HEK293 TREx D1 cells, calcium flux, dopamine EC20 potentiation. 360,000 tested, 0.036% active. potentiation, % at 10 µM; in the data active = potentiation above about 30%; also: 0% is about no effect
The depositor's hits bear a star. In the library only some 6.1% were active in any assay of this set; here they are far more common.

`Cc1cccc(C)c1NC(=O)CSc1nc2ccccc2c2nc(CCc3c(C)n[nH]c3C)nn12` gave D1 agonist 2.1, D1 antag -46.2*, DRD3 agonist 10.5 and D1 potentiator 0.1.
`Cc1ccc(NC(=O)NCCc2c(C)nn(C)c2C)cc1Cl` gave D1 agonist 0.9, D1 antag -7.8, DRD3 agonist -8.1 and D1 potentiator 1.6.
CCc1cccc(NS(=O)(=O)c2csc(C(N)=O)c2)c1 was read as D1 agonist 4.7, DRD3 antagonist 19.8, D1 antag -12.6, DRD3 agonist 32.6* and D1 potentiator -7.6.
For COc1cccc(NC(=O)Cn2c(=O)n(Cc3ccc4c(c3)OCO4)c(=O)c3oc4ccccc4c32)c1 the results were D1 agonist 1.8, D1 antag -0.5, DRD3 agonist -3.7 and D1 potentiator -2.8.
`CC(=O)Nc1ccc(NS(=O)(=O)c2c(C)nc3sccn3c2=O)cc1` gave D1 agonist 1.1, D1 antag -4.4, DRD3 agonist 7.5 and D1 potentiator -4.4.
`O=C(c1ccc2c(c1)CCN2S(=O)(=O)c1ccc(Cl)cc1)N1CCN(c2ccc(F)cc2)CC1` gave D1 agonist 0.2, D1 antag -3.6, DRD3 agonist 5.5 and D1 potentiator 1.9.
Screening COC(=O)c1ccccc1OCCN1CCCCCC1 returned D1 agonist 5.5, DRD3 antagonist -56.9*, D1 antag 2.6, DRD3 agonist -23.3 and D1 potentiator -4.2.
Screening COc1ccc(CCNC(=O)c2cccc(S(=O)(=O)N3CCCCC3)c2)cc1 returned D1 agonist 7.4, DRD3 antagonist -21.0, D1 antag -5.7, DRD3 agonist -7.7 and D1 potentiator -6.3.
For Cc1ccc(NC(=O)N2CCC(CN3CCCCCC3)CC2)c(Cl)c1 the results were D1 agonist -1.9, D1 antag 3.7, DRD3 agonist -0.4 and D1 potentiator -0.9.
Screening CCOc1ccc(-n2ccnc2SCC(=O)Nc2ccc3c(c2)OCO3)cc1 returned D1 agonist 0.9, D1 antag -10.7, DRD3 agonist 1.3 and D1 potentiator -3.8.
Screening CCNC(=O)c1ccc2nc(Cc3ccccc3)oc2c1 returned D1 agonist 4.8, D1 antag 13.0, DRD3 agonist -12.1 and D1 potentiator -0.5.
For CCCCC[C@H]1CN(CCCC)C(=O)[C@@H]1CC(=O)NCc1ccccc1 the results were D1 agonist 2.6, DRD3 antagonist 0.0, D1 antag 9.4, DRD3 agonist 33.6* and D1 potentiator -0.6.
Cc1ccc(C)c(N(C)C(=O)c2cc3c(s2)-c2ccccc2OC3)c1 was read as D1 agonist -1.3, D1 antag 7.7, DRD3 agonist -6.2 and D1 potentiator 2.0.
O=C(C[n+]1cc(-c2ccc(Cl)cc2)n2c1CCC2)Nc1nc(-c2ccccc2)cs1 was read as D1 agonist 2.8, DRD3 antagonist -15.4, D1 antag -61.2*, DRD3 agonist -12.2 and D1 potentiator -10.2.
`Cc1ccccc1N1CCN(C2CCCN(C(=O)CCC3(C)CC3)C2)CC1` (stereo unspecified) gave D1 agonist 1.4, DRD3 antagonist -64.4*, D1 antag 2.5, DRD3 agonist -7.0 and D1 potentiator 20.4.
`COc1ccc(CNC(=O)c2ccc(CNS(=O)(=O)c3ccc(OC)cc3)cc2)cc1` gave D1 agonist 2.0, D1 antag -2.6, DRD3 agonist -3.3 and D1 potentiator 5.0.
Screening O=C(CCN1CCN(C(c2ccccc2)c2ccccc2)CC1)N/N=C/c1ccc(O)cc1 returned D1 agonist 2.4, DRD3 antagonist inconclusive, D1 antag -72.1*, DRD3 agonist -13.4 and D1 potentiator -5.6.
Screening Cc1cc(OCCOCCNC(C)C)cc(C)c1Cl returned D1 agonist 20.4, DRD3 antagonist -58.4*, D1 antag -7.5, DRD3 agonist -12.3 and D1 potentiator -6.3.
